Among the data in PubChem BioAssay AID1259422 (The Scripps Research Institute Molecular Screening Center, 2018) are inhibition values, retold here.

Screen size: about 640,000 compounds; about 9,300 (1.5%) were called active. Cut-off read from the data, not from the text of the source: active = inhibition above about 32%; inactive = the rest. This excerpt belongs to a sample that is enriched for actives.

A short description of the experiment: TEAD-YAP interaction inhibition, primary screen, TEAD-YAP interaction inhibitor project, luminescence, HEK-TIYL cells (AID 1259422).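 Note: 0% = median of test compound wells and 100% = reference inhibitor wells.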 The note with it: TEAD-Gal4/YAP UAS-luciferase luminescence, at 9.12 µM, stronger effect = higher value.
`Cc1ccc(Oc2ccc(NC(=O)c3ccc(Br)c([N+](=O)[O-])c3)cc2)cc1`: the inhibition (in general, the drop in the measured response relative to a control, in per cent) was 20.9% (inactive). The result for `O=[N+]([O-])c1ccc2oc(-c3cccc(O)c3)nc2c1` reads 73.9% (active); that for `COc1ccc(NC(=O)C2C3C=CC4(O3)C2C(=O)N(CCC(C)C)C4C(=O)NC2CCCCC2)cc1` (stereo not drawn), 6.81% (inactive); that for `CCOc1ccc(CN2CCN(Cc3cc(OC)ccc3O)CC2)cc1`, 3.2% (inactive). The result for `CCOC(=O)C1=CN(Cc2ccc(Cl)cc2)C=C(C(=O)OCC)C1c1cccc(OCc2ccccc2)c1` reads 5.47% (inactive); that for `COc1ccccc1N1C(=O)C2C(C(C)=O)=NN(c3cccc(Cl)c3)C2C1=O` (stereo not drawn), 2.39% (inactive). With `CC(C)OCCCNc1c(-c2ccc(C(C)C)cc2)c(=O)c1=O` the figure was 42.2% (active). For the compound `COc1cccc(/C=N/NC(=O)CNc2cccc(C)c2)c1O`, the inhibition is 13.4% (inactive).

Turning to `O=C1C2CC=CCC2C(=O)N1c1ccc(N2C(=O)C3CC=CCC3C2=O)c(Cl)c1` (stereo not drawn), the inhibition is 9.86% (inactive). In the case of `c1cc(N2CCOCC2)n2ncc(-c3ccc4[nH]ccc4c3)c2n1`, the inhibition was 96.6% (active). With `COc1cccc(CNC(=O)c2[nH]c3cc(-c4cn[nH]c4)ccc3c2CN(C)Cc2ccccc2)c1` the figure was -12.2% (inactive); with `Cc1ccc(CN2C(=O)CCC2CCNCc2cc3c(cc2Cl)OCO3)cc1F` (stereo not drawn), -1.93% (inactive); with `Cn1c(/C(C#N)=C/c2ccccc2)nc2ccccc21`, 2.92% (inactive). With `Cc1ccc2nc(-c3cccc(NC(=O)c4cc([N+](=O)[O-])ccc4Br)c3)oc2c1`, the inhibition is 6.62% (inactive).

`COc1ccc(N2C(=O)CC(NNC(=O)c3ccccc3O)C2=O)cc1` (stereo not drawn): the inhibition was 8.23% (inactive).

Take `c1nc(Nc2ccc(N3CCOCC3)cc2)cc(N2CCOCC2)n1`: the inhibition was 2.49% (inactive). For the compound `COC(=O)c1ccc(/C=C2/SC(N)=NC2=O)cc1`, the inhibition is 16% (inactive).

For the compound `O=C(Nc1cccc2ccccc12)c1nc2c(nnn2Cc2ccc(F)cc2)c(=O)[nH]1`, the inhibition is -2.87% (inactive). The result for `O=C1NC(=Nc2ccc(F)cc2)S/C1=C\c1ccc(O)c(O)c1` reads 51.2% (active); that for `COc1ccc(/C=N/Nc2ncnc3nc[nH]c23)cc1OC`, -5.99% (inactive). For the compound `Cc1ccc2cccc(SCC(=O)Nc3ccc(Br)cc3)c2n1`, the inhibition was 17.4% (inactive).

On to `COC(=O)C1C(=O)NC(SCC(=O)Nc2ccc(OC)cc2)=C(C#N)C1c1ccc(C)cc1` (stereo not drawn), for which the inhibition is -9.22% (inactive). For `O=C(Cc1cccc(Cl)c1)NCC1CCC2(CCN(C(=O)C3CC3)CC2)O1` (stereo not drawn), the inhibition is -0.11% (inactive).

Take `Fc1cnc(Nc2ccc(N3CCNCC3)cc2)cc1-n1cnc(Nc2ccccc2)n1`: the inhibition was 64.6% (active). With `O=C(Nc1ccc2[nH]ncc2c1)c1ccnc(OC2CCN(Cc3ccccc3)CC2)c1` the figure was 82% (active); with `CC1=CN2C(=N)/C(=C/c3cc(C)n(-c4ccc(F)cc4)c3C)C(=O)N=C2S1`, -6.11% (inactive); with `O=C(CSc1nc2ccccc2c(=O)n1-c1ccc(C(=O)N2CCOCC2)cc1)NCc1ccccc1Cl`, 5.25% (inactive).

Turning to `CC(=O)O[C@@H]1C[C@H](c2ccc(F)cc2)N(C)C1=O`, the inhibition is 3.54% (inactive). For `CC1Nc2c(c(=O)oc3ccccc23)NC1=O` (stereo not drawn), the inhibition is -13.4% (inactive). The result for `CN(C)S(=O)(=O)c1ccc(NC(=O)COC(=O)c2ccc(NC(N)=O)cc2)cc1` reads -1.47% (inactive); that for `Oc1ccc(-c2nc(-c3ccccc3Cl)no2)cc1`, 64.7% (active); that for `COC(=O)COc1ccc(NC(=O)COc2ccccc2)cc1`, 0.58% (inactive). With `CCOc1cc(C2Nc3ccccc3C(=O)N2c2ccc(OC)cc2)ccc1O` (stereo not drawn) the figure was -26.9% (inactive); with `Cc1ccc(OCC(=O)Nc2ccc(-c3nc4cc(C(C)C)ccc4o3)cc2)cc1`, 20.8% (inactive). The result for `CNC(=O)c1ccccc1Nc1cc(Nc2ccc(N3CCOCC3)cc2OC)ncc1F` reads 6.22% (inactive). For the compound `Cn1c(=O)n(CC(=O)Nc2ccc(F)cc2)c(=O)c2ccccc21`, the inhibition was 14% (inactive). As for `c1ccc2c(c1)OCC(c1nc3ccc(-c4ccncc4)cc3[nH]1)O2` (stereo not drawn), the inhibition was -24.1% (inactive).

As for `O=C1c2ccccc2S(=O)(=O)N1c1ccc(Cl)cc1Cl`, the inhibition was 6.48% (inactive).

Consider `CC(=O)Nc1ccc(Nc2nc(N3CCC(N4CCOCC4)CC3)nc3c2ncn3-c2ccccc2)cc1`, for which the inhibition was 5.05% (inactive).

Take `CCOC(=O)Nc1c(C(=O)OC)[nH]c2ccc(C)cc12`: the inhibition is -2.73% (inactive).

Turning to `Cc1cc(CNC(=O)c2cc(COc3ccc4ncccc4c3)on2)nn1C`, the inhibition is 12.1% (inactive). On to `Cc1nc(N)sc1-c1csc(Nc2ccc(O)cc2)n1`, for which the inhibition is 2.78% (inactive). Consider `COCc1cc(C(C)=O)ccc1OCC(=O)c1cc(C)n(-c2ccc(F)cc2)c1C`, for which the inhibition was -1.2% (inactive). With `CC1=Nc2cc(C(=O)O)ccc2Sc2ccccc21` the figure was -2.24% (inactive); with `COc1ccc(-c2cnnc(N(C)Cc3cnn(C)c3)n2)cc1`, 36.4% (active). With `COc1cc(C2C(C#N)=C(N)Oc3n[nH]c(-c4cc(OC)c(OC)c(OC)c4)c32)ccc1OC(=O)N1CCOCC1` (stereo not drawn), the inhibition was 12.5% (inactive).

Take `c1ccc2c(NCCNc3ncnc4sccc34)cccc2c1`: the inhibition is 52.2% (active). Regarding `Cc1cccc(NC(=O)CC2SC(N)=NC2=O)c1C` (stereo not drawn), the inhibition is 3.13% (inactive). The result for `O=c1oc2ccccc2cc1-c1cn2c(n1)sc1cc(Cl)ccc12` reads 62.5% (active); that for `CCC(CO)Nc1ccc2ncc(-c3cccc(F)c3)n2n1` (stereo not drawn), 5.85% (inactive); that for `NC1=NC(=Nc2cc(Cl)cc(Cl)c2)c2ccccc21`, -2.03% (inactive). As for `CCOC(=O)C1CCN(c2nc(-c3cccnc3)nc3c2CN(S(C)(=O)=O)CC3)CC1`, the inhibition was 9.38% (inactive). Consider `Cc1cccc(N2CCN(C(=O)c3cccc(N4C(=O)C(C)CS4(=O)=O)c3)CC2)c1` (stereo not drawn), for which the inhibition was -2.6% (inactive).

As for `CCOc1ccc(/C=N/Nc2ncnc3nc[nH]c23)cc1`, the inhibition was 81.1% (active).

For the compound `COc1ccccc1NC(=O)c1oc2cccnc2c1NC(=O)c1ccc(Cl)cc1`, the inhibition is -6.82% (inactive).

For the compound `c1cc(-c2ccc(OC3CCNCC3)cc2)cs1`, the inhibition is -27.5% (inactive).

For the compound `Cc1nnc(SCC(=O)c2ccc3c(c2)OCCO3)o1`, the inhibition was -48.4% (inactive). The result for `CCN1CCN(C(=O)c2sc3nc(C)nc(N4CCN(c5ccccn5)CC4)c3c2C)CC1` reads -1.03% (inactive); that for `CN(CC(=O)Nc1ccccc1F)CC(=O)Nc1ccccc1Br`, -1.95% (inactive); that for `COC(CNc1cc(-c2ccc(F)cc2)nc(-c2ccccn2)n1)OC`, 42.7% (active). As for `COc1ccc(NC(=S)Nc2ccccc2C(C)=O)cc1`, the inhibition is 8.25% (inactive). The result for `Cc1cc(C)c(/C=C/c2cc(C(F)(F)F)[nH]c(=O)n2)cc1C` reads -9.26% (inactive). Take `CC(=O)Nc1cc(-c2nc3cc(C(C)C)ccc3o2)ccc1Cl`: the inhibition was -35.8% (inactive). With `Cc1nc2scc(-c3cccs3)c2c(=O)n1N` the figure was 4.54% (inactive). The result for `O=C(CSc1cccc[n+]1[O-])Nc1nc2ccccc2s1` reads 3.26% (inactive); that for `O=C(Cn1cnc2ccc(Br)cc2c1=O)OC1CCCCC1`, -11.3% (inactive); that for `O=C(c1cc(-c2ccc(O)cc2)on1)N1CCOCC1`, 50.7% (active).

On to `Cc1ccc(C)c(N(Cc2ccccc2C)S(C)(=O)=O)c1`, for which the inhibition is -3.99% (inactive).

Regarding `O=C(CSc1nc(=O)[nH]c2c1CCC2)N1CCCCCC1`, the inhibition was 1.26% (inactive). For the compound `Cc1ccc(NC(=O)/N=C/c2sc(=O)[nH]c2O)cc1`, the inhibition was -3.99% (inactive).

On to `COc1ccc(-c2nnc(SCC(=O)NC(=O)NCc3ccco3)o2)cc1OC`, for which the inhibition was 12.3% (inactive).

Take `CCc1ccccc1NC(=O)c1cc2ccccc2oc1=O`: the inhibition was -2.07% (inactive). With `Nc1nc(N)c2ncn(C3OC(CO)C(O)C3O)c2n1` (stereo not drawn), the inhibition was -3.32% (inactive). With `COc1ccc(C2C(C#N)=C(N)Oc3cc(C)n(Cc4ccco4)c(=O)c32)c(OC)c1` (stereo not drawn) the figure was 6.86% (inactive); with `N#C/C(=C\c1ccc(N2CCOCC2)cc1)c1ccccn1`, 90.2% (active).

For the compound `CCCCC(=O)NC(c1ccc(OC)cc1)c1cc([N+](=O)[O-])c2cccnc2c1O` (stereo not drawn), the inhibition is 7.56% (inactive).

In the case of `CSCCOC(=O)c1[nH]c2c(c1C)C(=O)CC(c1cccs1)C2` (stereo not drawn), the inhibition is 45.5% (active). As for `C=CCN1C(=S)NC2CC1(C)Oc1c(OC)cccc12` (stereo not drawn), the inhibition is 2.23% (inactive). For the compound `CCc1ccc(OCC(=O)NCc2ccncc2)c(Br)c1`, the inhibition was -4.34% (inactive). With `CCc1nc2sc3c(N4CCCC4)ncnc3c2c2c1COC(C)(C)C2` the figure was -9.9% (inactive); with `COC(=O)c1c(OCCN2CCCC2=O)cc(=O)n2c1CCN(CC(C)C)CC2`, -5.77% (inactive). In the case of `O=C1c2cc(S(=O)(=O)N3CCCC3)ccc2-c2ccc(S(=O)(=O)N3CCCC3)cc21`, the inhibition is -1.36% (inactive). On to `CCc1cc2c(C)cc(=O)oc2cc1OCC(=O)NCc1ccco1`, for which the inhibition was 42.8% (active). On to `CCN(CC)C(=O)C1CCCN(c2cc(NCc3ccccc3)ncn2)C1` (stereo not drawn), for which the inhibition is -14.4% (inactive). Turning to `Cc1ccc2cccc(NC(=O)c3cc4ccccc4o3)c2n1`, the inhibition is 12.1% (inactive).

Consider `COC(=O)/C=C1/C(=O)Nc2ccccc21`, for which the inhibition was 63.4% (active). Consider `Cc1ccc(C2SCC(=O)N2c2ccc(C)cc2)cc1` (stereo not drawn), for which the inhibition was 35.1% (active). As for `COCCNC(=O)/C(=C/c1cccc([N+](=O)[O-])c1)c1ccccc1`, the inhibition is -2.61% (inactive).

In the case of `O=C(c1ccccc1Cl)N1CCCCC1`, the inhibition is 2.65% (inactive).

Consider `COc1ccc(OC(C)C(=O)Nc2ccc(C(=O)OC(C)C)cc2)cc1` (stereo not drawn), for which the inhibition is 11.3% (inactive).

With `Cc1cccc(NC(=O)Cn2c(-c3cccs3)noc2=O)c1`, the inhibition is 33.3% (active). As for `COc1ccc(CCNC(=O)CSc2cn(C)c3ccccc23)cc1OC`, the inhibition was -1.21% (inactive). With `CC(C)(C)NCCOc1ccccc1F` the figure was 14.1% (inactive); with `Nc1nnc(SCC(=O)NC2CCCc3ccccc32)s1` (stereo not drawn), 0.12% (inactive). Regarding `CCOC(=O)c1c(/N=C/c2cccc(OC)c2OC)sc2c1CCN(CC)C2`, the inhibition was 4.12% (inactive). Regarding `CC(=O)Nc1ccc(Nc2cc(C)nc(NCc3ccc4c(c3)OCO4)n2)cc1`, the inhibition was 31.4% (inactive). Regarding `CC(C)n1cnc2c(NC3CCN(Cc4ccccc4)CC3)nc(Nc3ccc(N4CCOCC4)cc3)nc21`, the inhibition was 55.8% (active). With `Fc1ccc(Nc2ncnc3c2cnn3-c2ccccc2)cc1` the figure was -36.2% (inactive).
